Assay results taken from PubChem BioAssay (NCATS).
Records with an inconclusive call do not appear. Where a call stands in place of a potency, no number is given. Calls of active or inactive are those of the source. The call rests on the fitted dose curve; in most records, active means well fitted inhibition curve with a large enough effect; inconclusive means small, poorly fitted or top-dose-only effect; inactive means no such curve, though single readings can be large or run the other way.
Potency means the concentration at half of the fitted maximal effect.

Assay: qHTS for Inhibitors of the Aldehyde Dehydrogenase Family (ALDH1A2, ALDH1A3, ALDH2, ALDH3A1) (AID 2061307); further: nearly all actives have a fitted effect of over 50% in size; on potency: test system not described further here
Details: ALDH inhibition qHTS; series mostly up to 50.3 µM
With `COc1ccc(-n2ncc3c2CCCC3NC(=O)c2ccc(F)c(F)c2)cc1` (configuration not stated) the Potency was “inactive”.
In the case of `O=C1C=CC(=O)N1c1cccc(Br)c1`, the Potency is reported as 0.0896 µM (active).
With `Oc1[nH]c2ccccc2c1N=NC(=S)Nc1ccc2c(c1)CCC2` the Potency was “inactive”.
With `COC(=O)c1ccc(NC(=O)CN(c2cccc(C(F)(F)F)c2)S(C)(=O)=O)cc1` the Potency was “inactive”.
In the case of `Cc1nc(-c2ccc(Cl)s2)sc1C(=O)Nc1ccc(C(N)=O)c(F)c1`, the Potency is reported as “inactive”.
With `COc1ccc(C(N)=O)cc1NC(=O)c1ccn(-c2ccc(F)cc2)n1` the Potency was “inactive”.
For `Cc1oc(-c2ccc(C(F)(F)F)cc2)nc1COc1cccc2cc(NS(=O)(=O)C(F)(F)F)ccc12`, the Potency was 12.7 µM (active).
